This is one part of a sample in which hits are shown more often than they occur.
Pf apPOL block: Pf-apPOL DNA polymerase inhibition; Recombinant Pf-apPOL, molecular beacon fluorescence, 1.5 h; inhibition, % at 10 µM; 0.25% of 210,000 active; AID 1794808
mHTT-CaM PPI inh: disrupts binding of mutant huntingtin to calmodulin. inhibition, % at 15 µM. 3.6% of 190,000 active. AlphaScreen His-mHTT/GST-CaM binding, luminescence. P42858;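 note: 0% = both proteins with DMSO and 100% = one protein alone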
Numbers without * were called inactive; . = not tested or not shown; + = active, no number. Cut-off read from the data, not from the text of the source: active = inhibition above about 50%; inactive = the rest.

SMILES	Pf apPOL block	mHTT-CaM PPI inh
COc1cc(OC)cc(C2=Cc3ccccc3C(CC(=O)c3ccco3)N2c2ccc(-c3ccc(C(N)=O)cc3)cc2)c1 (stereo unspecified)	1.9	99.9*
CSC(=NCc1c(Cl)cccc1Oc1ccccc1)NS(=O)(=O)c1ccccc1	-9.4	.
O=c1oc2ccc(O)cc2s1	.	27.0
Cc1cc(=O)[nH]c(-n2nc(-c3ccccc3)cc2NC(=O)CCSc2ccccc2)n1	-9.5	-12.9
CC(=O)N1CCC2(CC1)NC(=O)c1ccccc1O2	-7.6	0.9
CSc1ccc(CNC(=O)C2CCN(c3cncnc3N3CCCCC3)CC2)cc1	-2.2	25.2
O=C(c1ccccc1)N1CCC(n2c(-c3ccco3)nc3cccnc32)C1 (stereo unspecified)	-4.1	6.8
CC(C)NC(=O)C1CCCN1C(=O)c1ccccc1 (stereo unspecified)	0.3	-4.2
N#C/C(=C\c1ccco1)c1nc(-c2ccccc2)cs1	-2.7	-10.1
CSc1nnc(-c2nn(C)c3c2CN(C(=O)c2ccc(F)cc2)CC3)n1C	1.6	2.3
O=C(NCc1cccnc1)c1nc(-c2ccc(Cl)cc2)n2c1CCCCC2	-0.2	21.4
O=C(Cc1cccc(F)c1)N1CCC2(C1)C(=O)Nc1ccccc12 (stereo unspecified)	-1.5	7.4
CN(C)c1ccc(C=NO)c(F)c1C#N	-7.0	.
Cc1scc2nc(C(=O)NCc3ccc(F)cc3)nc(N3CCCC3)c12	-19.1	81.3*
COc1ccc(C=C2Oc3c(ccc(O)c3O)C2=O)cc1OC	39.1	-0.7
Cc1ccccc1N1CCC(C(=O)N(C)Cc2ccccc2)C1=O (stereo unspecified)	0.5	-2.6
c1ccc(C(c2c[nH]c3ccccc23)c2c[nH]c3ccccc23)nc1	-9.8	73.7*
COc1ccc([C@H]2C[C@@H](O)[C@H](n3cc(-c4ccc(F)cc4)nn3)CN2CC2CCCCC2)cc1	-2.2	15.3
Oc1ccc2ccccc2c1N=Nc1ccccn1	-207.4	.
Cc1cccc(C(=O)N2CCc3c(c(C(=O)NCc4ccccc4)nn3C)C2)c1	-12.0	88.3*
COc1ccc(C(=O)Nc2ccc(Cc3ccncc3)cc2)c(OC)c1OC	-1.2	4.7
N#COc1ccc(Oc2ccc(OC#N)cc2)cc1	-29.4	96.8*
CCn1cc2c3c(cccc31)CN(C(C)=O)CC2	-2.9	4.7
CC(=O)Nc1ccc(SC[C@H](c2ccccc2)N2CCN(CC(C)C)CCC2=O)cc1	-2.7	40.1
Cc1cc(C)cc(-n2nc3c(c2NC(=O)COc2ccc(Cl)cc2)CSC3)c1	2.2	-3.0
SMILES	Pf apPOL block	mHTT-CaM PPI inh
COc1cc(C2N(c3ccc(Cl)cc3)C(=O)C3CCCN32)cc(OC)c1OC (stereo unspecified)	-5.9	40.4
CCC(=O)N1CCN(c2ccc([N+](=O)[O-])cc2F)CC1	-4.6	2.0
CC(NC(=O)C1CCN(Cc2cn(C)c3ccc(Cl)cc23)CC1)c1ccccc1 (stereo unspecified)	-3.1	10.8
CCCCNC(=O)CN1C(=O)/C(=C/c2ccc(C(F)(F)F)cc2)Sc2ccccc21	2.3	-6.0
COc1cccc(CNC(=O)C2(C)CCCN(C(=O)Nc3cc(Cl)ccc3C)C2)c1 (stereo unspecified)	-3.4	-0.9
COc1cccc(CNC(=O)c2nc(-c3ccc(C)cc3)n3c2CCCCC3)c1	3.4	74.4*
C(=Nc1cc(-c2ccccc2)nn1-c1ccccc1)c1cccnc1	-0.1	50.0*
Cc1cccnc1NC(c1ccc([N+](=O)[O-])cc1)c1ccc2cccnc2c1O (stereo unspecified)	-253.4	100.3*
Nc1ccc2nc(-c3ccccc3Br)[nH]c2c1	8.5	57.0*
CC(C)(C)c1cc(Cl)c(O)c(N=Cc2cc3c(cc2[N+](=O)[O-])OCO3)c1	0.9	85.0*
CCOc1ccc(N2CC(c3nnc(NC(=O)c4ccc(C)cc4)o3)CC2=O)cc1 (stereo unspecified)	-2.4	60.3*
CC(C)(C)C(=O)Nc1sc2c(c1C(=O)Nc1ccccn1)CCCC2	-7.7	-6.1
CCc1ccc(S(=O)(=O)N2CCCC2c2nc(-c3cccc(Cl)c3)no2)cc1 (stereo unspecified)	2.3	-17.4
CCN(CC)c1ccc(NC(=O)c2ccc(OC)c([N+](=O)[O-])c2)cc1	-0.9	61.9*
O=C(Cn1c2c(c(-c3ccccc3Cl)cc1=O)CCC2)NCc1ccc(Cl)cc1	-2.8	10.3
O=c1c(NCCN2CCCC2)nc2ccncc2n1Cc1ccccc1	2.1	2.8
CC1=CC(=O)C(C(C)C)=C/C1=N\OC(=O)c1cccs1	6.6	+
N#Cc1c(SCC(=O)C23CC4CC(CC(C4)C2)C3)sc2c(O)cc(=O)[nH]c12	.	0.6
COc1ccc(OC)c(NC(=O)c2c(NCc3ccccn3)sc3c2CCCC3)c1	-18.5	59.0*
